ChEMBL document CHEMBL4888484, “Replenishing the malaria drug discovery pipeline: Screening and hit evaluation of the MMV Hit Generation Library 1 (HGL1) against asexual blood stage Plasmodium falciparum ,using a nano luciferase reporter read-out” (2022)
Out of some 4,800 compounds screened, about 410 (8.5%) showed an effect of 50% or more. The sample as a whole holds a higher share of strong results than the screen did.

test system: Plasmodium falciparum; assay: Confirmatory screen in NF54 pLDH assay, in single point, at 2uM, 72h; assay type: functional, Erythrocyte; conditions: timepoint 72 hour

Structure (SMILES) | % Inhibition [%]
Oc1cc(CC[C@H]2CCCCN2)cc(-c2cnc3ccccc3n2)c1 | 80
Cc1cc(OC[C@@H](O)CNC(C)(C)CC(C)(C)C)cc(C)c1Cl | 57
Cc1ccc(C)c(C(=O)Cn2nc3ccc(-c4ccc(Cl)cc4)nn3c2=O)c1 | 6
CCOCC(=O)Nc1ccc(OC(F)(F)F)cc1 | -14
COc1ccc(-n2ncc3c(N)c4c(nc32)CCCC4=O)cc1 | 11
C[n+]1ccc(-c2ncc(-c3ccccc3)o2)c2ccccc21 | 62
Cc1ccc(Oc2cc(C#N)c(C#N)cc2N2CCOCC2)cc1C | -9
Fc1ccc(COc2cccc(CNCCN3CCOCC3)c2)cc1 | -3
Cc1cc(C)cc(-c2cc3nc(C)cc(N4CCC(C(=O)NCc5cccc(F)c5)CC4)n3n2)c1 | 67
Cc1cccc(C)c1NC(=O)c1cc(-c2cccc3ccccc23)[nH]n1 | 11
O=C(Nc1ccncc1)c1nc(N2CCCC2)ncc1Br | -9
CC(=O)Nc1cccc(C#CCN2CCN(c3ccc(F)cc3)CC2)c1 | 13
O=C(NC(C1CC1)C1CC1)c1ccsc1 | -23
Cc1oc(-c2ccc(C(=O)Nc3cccc(Cl)c3C)cc2)nc1COc1ccccc1 | 9
COc1ccc(-c2c(C(F)(F)F)n[nH]c2-c2ccc(OCc3ccccc3F)cc2O)cc1 | 91
Cn1c(-c2ccc(Cl)c(Cl)c2)c[n+](CC(=O)c2ccc(-c3ccccc3)cc2)c1N | 9
COc1ccc2cc3n(c2c1)C[C@@](C)(C(=O)NC1CCCC1)N(Cc1ccc(F)cc1)C3=O | 13
Cc1ccc2nc(O)c3nnc(C)n3c2c1 | 15
O=S(=O)(NCc1ccc(C(F)(F)F)nc1N1CCC(C(F)(F)F)CC1)C(F)(F)F | 8
O=C(O)C1c2ccccc2C(=O)N(C2CCCCC2)C1c1ccc(Cl)cc1 (stereo not given) | -3
CNC(=O)CNC(=O)c1cccc(Cl)c1 | 12
O=C(CN1C[C@@H](c2ccccc2)Oc2ccccc2C1=O)Nc1ccccc1 | -14

Structure (SMILES) | % Inhibition [%]
CCCOc1ccc(CNC(=O)CCn2ccn3nc(-c4ccc(C)c(C)c4)cc3c2=O)cc1 | 5
CNC(=O)C(=O)Nc1ccccc1C(F)(F)F | 9
CC(C)C(C(=O)O)N1Cc2c(cc(O)c3c2OC2(C3)C(C)CCC3C(C)(C)C(O)CCC32C)C1=O (stereo not given) | 5
Cc1cc(CN(C)c2cc(C3CC3)nc(N(C)Cc3cc(C)on3)n2)no1 | -11
CNCCc1c(-c2ccccc2)[nH]n(-c2ccccc2)c1=O | 69
CC1(CCCCNC(=O)N2CC[C@H](S(C)(=O)=O)C2)OCCO1 | 6
COc1ccc2cc3n(c2c1)C[C@](C(=O)NC1CCCCCC1)(c1ccccc1)N(Cc1ccc(OC(C)C)cc1)C3=O | -23
N#Cc1c(NC(=O)Nc2cn3ccccc3c2C#N)cn2ccccc12 | 35
CC(C)n1nccc1NC(=O)c1c[nH]c2ccc(F)cc2c1=O | -4
Cc1cc(C)cc(-c2cc3nc(C)cc(N4CCC(C(=O)Nc5ccc(C)c(Cl)c5)CC4)n3n2)c1 | -12
COc1cc(C(=O)Nc2scnc2C)cc(OC)c1OC | 7
COc1ccc(-n2ncc(Oc3cccc(C)c3)c(Nc3cccc(C(=O)NCc4ccc(F)cc4)c3)c2=O)cc1 | 30
CCOC(=O)c1oc(NC(=O)OC(C)(C)C)nc1C(F)(F)F | 5
C[C@H](NC(=O)c1cc(-c2ccc(F)cc2)ns1)c1ccccn1 | 9
COc1ccc(NC(=O)C2=Cc3cc(Cl)cc(OC)c3OC=C2)cc1 | -1
Cc1ccnc2nc(C(=O)N(CC3CC3)CC(F)(F)F)nn12 | 10
Cn1cc2c(n1)CCC[C@@H]2NC(=O)c1cccc(C(=O)NC2CC2)c1 | 0
Cc1ccc(CS(=O)(=O)NC(=O)N2CCC(c3ccccc3)CC2)cc1 | 10
C[C@@H](C(=O)NCCN1CCCCC1)N1C(=O)COc2ccc(C(=O)COc3ccccc3Cl)cc21 | -20
CC(=O)N(Cc1ccccc1)c1ccc2c(c1)nc(Cn1nc(C)cc1C)n2C | 5
Cc1cnc(C2CCC2)n1CCNS(=O)(=O)c1ccccc1 | 2
COC1(C)CN(c2cnc(C#N)cn2)C1 | 2

Structure (SMILES) | % Inhibition [%]
Cc1ccc(C(=O)C[n+]2cc(-c3ccc(Br)cc3)n(C)c2N)cc1 | -16
CCC(=O)Nc1ccc(Oc2c(C)c(C(=O)O)nn2-c2ccccc2CC)c(S(=O)(=O)NCC(C)C)c1 | 9
CC(C)CCn1nnnc1[C@]1(N(C)C)CCCN(C(=O)c2cccn2C)C1 | -12
Cc1cc(C(=O)NCc2ccncc2)no1 | -10
NS(=O)(=O)c1ccc(-c2noc(C3(c4cccc(F)c4)CCC3)n2)cc1 | -9
O=C(CN1C(=O)N[C@H](c2ccc(F)cc2)C1=O)Nc1ccc2c(c1)OCCO2 | 5
Cc1[nH]c2ccnn2c(=O)c1CC(=O)N1CC[C@H](C)c2cccc(O)c21 | 2
CC(C)c1nnc(CNc2ccc(C#N)cc2)o1 | 8
Cc1cc(NS(=O)(=O)c2cccs2)n(-c2ccncc2)n1 | 9
COc1ccc(-c2nn(-c3ccccc3)c(O)c2C(c2ccc(C(=O)O)cc2)c2c(-c3ccc(OC)cc3)nn(-c3ccccc3)c2O)cc1 | 4
CC(C)[C@@H]1CCc2ccccc2N1Cc1nc(N)nc(N(C)C)n1 | 6
Cc1cnccc1NCCNCc1cccc(O)c1Cl | 101
Cc1ccc(C)c(-c2nc(Cn3c(=O)c4c(C)cc(C)nc4n(C)c3=O)c(C)o2)c1 | 3
Cc1cc(CN(C)Cc2nccn2C)ccc1N1CCCCC1 | 1
CC(C)(C)NC(=O)C1CCN(C[C@@H]2CC=CCC2)CC1 | 10
CN(C)c1ccc(-c2nc(C(F)(F)F)cc(C(F)(F)C(F)(F)F)n2)cc1 | 5
Cc1nn(-c2nc3ccccc3[nH]2)c2c1[C@@H](c1cccnc1)CC(=O)N2 | 79
Cc1ccc(OCc2cccc(C(=O)N3CCC[C@@H]3CN3CCCCC3)c2)cn1 | 9
O=S1(=O)CCN(C2CCN(Cc3c(F)cccc3F)CC2)CC1 | 14
COc1ccc(-n2nc(C)c3c2NC(=O)C[C@@H]3c2ccccc2OCC(C)C)nn1 | -1
O=C(c1cncc(Br)c1)N1CC[C@H](c2nc(C3CCOCC3)no2)C1 | 10
